HSF1 activator: HSF-1 activators, primary screen, NIH3T3-HGL cells, MG132 stress, luminescence, single point. activation, % at 9 µM. 1.7% of 300,000 active. NIH3T3-HGL HSF-1 luciferase reporter, 8 h; 100% = twice DMSO control signal;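 active = mean replicate activation of at least 50% with a set share of replicates each reaching 50%; inconclusive = only one of those two conditions met; inactive = mean below 50% and too few replicates reaching it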;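 also: 0% = median of the neutral control wells and 100% = twice that signal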
esBAF inh: Bmi1 luciferase reporter increase in mESCs, primary screen, esBAF inhibitor project, mouse ES cells, Bmi1 luciferase knock-in, single point; 24 h; 100% = twice the neutral-well signal; reporter increase, % at 12.5 µM; 2% of 350,000 active; AID 602393, 2012; in the data active = activation above about 40%; inconclusive = no clear call, values can overlap the other calls;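 also: 0% = median of the plate's neutral control wells and 100% = double that signal; a rise in the Bmi1 reporter signal indicates esBAF inhibition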
HSF1 inhib: HSF1 inhibitors in luciferase reporter cells, primary screen, cell-based, NIH3T3, luminescence | 0.77% of 300,000 active | activity change, negative = inhibition, % at 7.5 µM (by protocol) | NIH3T3-HGL HSE-luciferase, MG132-induced, luminescence 8 h; hits give low values | AID 2098, 2009;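 active = more than half of replicate wells show activity change below -50%, luminescence cut by over half; inconclusive = some wells, but at most half, below -50%; inactive = no replicate well below -50%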;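 also: luciferase reports HSF-1 transcriptional activity via heat shock element; 0% = median of DMSO wells and -100% = zero luminescence signal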
Vif imaging: HIV Vif self-association inhibitors, primary screen, imaging, HEK293T, single point; inhibition, % at 7.49 µM; AID 602346, 2012; 0.35% of 340,000 active; HEK293T cells, Vif self-association by quenched fluorescence, 24 h; in the data active = inhibition above about 50%, passing the limit was not always enough; inconclusive = no clear call, values can overlap the other calls; inactive = below about 31%
Starred values were filed as active, the others as inactive; ? = inconclusive; . = no result shown. Most compounds without a hit are left out; they make up all but 3.4% or so of the library.

SMILES	HSF1 activator	esBAF inh	HSF1 inhib	Vif imaging
COCC(=O)Nc1ccc2c(c1)OC[C@@H](C)N(Cc1ccccn1)C[C@@H](C)[C@H](OC)CN(C)C2=O	.	-1	.	.
CO[C@@H]1CN(C)C(=O)c2ccc(NC(=O)Nc3ccccc3F)cc2OC[C@H](C)N(Cc2ccccc2C(=O)O)C[C@H]1C	.	5	.	.
COc1ccc(C2=NN(c3ccccc3)C(c3ccc(OC)c(OC)c3)C2)cc1 (centres undefined)	71*	47*	39	-3
O=C(CCC1CCCN(C(=O)c2ccc3cc[nH]c3c2)C1)NCc1ccc(F)c(F)c1 (centres undefined)	57*	16	24	-17
Cc1ccc(-c2nc(-c3cccnc3)no2)c(C)c1	57*	44*	21	1
COc1ccc(CN(C)C[C@@H]2OCCCC[C@H](C)Oc3ccc(NS(=O)(=O)c4ccc(OC)cc4)cc3C(=O)N([C@H](C)CO)C[C@H]2C)cc1	.	-2	.	.
CCCNC(=O)N(C)C[C@H]1Oc2cc(C3=CCCC3)ccc2S(=O)(=O)N([C@@H](C)CO)C[C@H]1C	.	-8	.	.
C[C@H](CO)N1C[C@H](C)[C@H](CN(C)C(=O)Nc2cccc3ccccc23)Oc2ncc(/C=C/c3ccccc3)cc2C1=O	.	7	.	.
Cc1ccc(NC(=O)COC(=O)c2ccc3c(c2)OCO3)cc1S(=O)(=O)N1CCCCC1	56*	.	18	0
N#Cc1cccc(NC(=O)c2cc(C3CCCCN3S(=O)(=O)c3cccc4cccnc34)on2)c1 (centres undefined)	.	52*	.	-25
Cc1noc(C)c1NC(=O)Nc1ccc2c(c1)C(=O)N([C@H](C)CO)C[C@H](C)[C@@H](CN(C)S(=O)(=O)c1ccc(Cl)cc1)OCCCC[C@H](C)O2	.	-3	.	.
O=C(Nc1cccc(Cl)c1)c1ccc2sc([C@H]3C[C@H](O)[C@@H](CO)O3)nc2c1	.	67*	.	-23
Cc1nc(Nc2ccc(C(=O)O)cc2)sc1-c1ccccc1	10	.	-5	-8
CCC(COC)NC(=O)CCc1nnc(Cc2cccc(C(F)(F)F)c2)o1 (centres undefined)	54*	29	39	-2
COc1cccc(S(=O)(=O)Nc2ccc3c(c2)[C@@H]2C[C@H](CC(=O)NCCc4ccccc4)O[C@@H](CO)[C@@H]2O3)c1	.	4	.	.
O=C(C[C@@H]1C=C[C@@H](NC(=O)NC2CCCC2)[C@@H](CO)O1)NCc1ccc(F)cc1	.	-3	.	.
O=C1CCN(Cc2ccccc2)CCN1[C@H](CO)Cc1ccccc1	-10	-1	-1	-2
C[C@H](CO)N1C[C@H](C)[C@H](CN(C)C(=O)Cc2ccccc2)OCCCC[C@H](C)Oc2ccc(NC(=O)Nc3cccc4ccccc34)cc2C1=O	.	13	.	.
Cc1nnc2ccc(-c3cccc(NS(=O)(=O)c4ccccc4[N+](=O)[O-])c3)nn12	-18	.	3	?
COc1ccc(C(=O)c2c3ccc(OC)cc3[n+]([O-])n2CCCC(N)=O)cc1	-14	0	-4	-3
O=C(/C=C/c1ccco1)NCCc1ccccc1	5	52*	13	1
COc1ccc(/C=N/N(C)C2=NS(=O)(=O)c3ccccc32)cc1	0	-5	-2	6
C[C@@H]1CCCCO[C@@H](CN(C)Cc2ccc(C(=O)O)cc2)[C@@H](C)CN([C@@H](C)CO)C(=O)c2cc(NS(=O)(=O)c3ccccc3)ccc2O1	.	0	.	.
CN(C)Cc1c(-c2ccc(Cl)cc2)nc2ccccn12	49	34	20	2
C[C@@H]1CN([C@@H](C)CO)C(=O)c2cc(-c3ccncc3)cnc2O[C@H]1CN(C)C	.	-6	.	.
SMILES	HSF1 activator	esBAF inh	HSF1 inhib	Vif imaging
Cc1noc(C)c1S(=O)(=O)Nc1ccc2c(c1)CC(=O)N([C@@H](C)CO)C[C@H](C)[C@@H](CN(C)CC1CCCCC1)O2	.	1	.	.
Nc1nnc(SCC(=O)c2ccc3ccccc3c2)s1	39	52*	13	10
O=C(c1cccs1)N1CCN(C(=O)c2cccs2)C1=S	.	14	.	76*
Cc1ccc(NC(=O)c2cccc3ccccc23)cc1	31	61*	13	-2
O=C(Nc1ccccn1)c1ccc(Cl)c(S(=O)(=O)N2CCCC2)c1	9	56*	4	.
COc1ccccc1/C=C/C=N/n1c(-c2cc(C)[nH]n2)n[nH]c1=S	?	0	24	-4
Fc1ccc2[nH]c3c(N4CCc5ccccc5C4)ncnc3c2c1	30	.	3	-15
CN(C)c1nc(C=C(C#N)C#N)c(Cl)n1-c1ccc(F)cc1	95*	.	76	105*
O=C(C[C@@H]1CC[C@@H](NC(=O)Nc2ccccc2F)[C@@H](CO)O1)NCc1ccc(Cl)cc1	.	-4	.	.
Clc1ccc(N=C2SCCS2)cc1	-4	.	5	-4
CC(=O)Nc1ccc(S(=O)(=O)NCc2csc(C)n2)cc1	-90	-2	-87*	-2
C[C@@H]1CN([C@H](C)CO)C(=O)c2cc(NC(=O)CCN3CCOCC3)ccc2O[C@H]1CN(C)C(=O)NC1CCCCC1	.	0	.	.
Cc1ccc(S(=O)(=O)Nc2cccc(-c3ccc(N4CCCCCC4)nn3)c2)cc1	-4	67*	-7	-1
CC=Cc1ccc2n(c1=O)C[C@@H]1[C@@H](CO)[C@H](C(=O)NCCc3cn(C)cn3)[C@H]2N1C(=O)CC (mixture of isomers)	.	-1	.	.
Cc1ccc(OCC(=O)Nc2ccc(Cl)cc2)c([N+](=O)[O-])n1	.	63*	.	.
CCCn1c(SCC(=O)c2cc(OC)ccc2OC)nnc1C(C)C	90*	-4	48	-4
O=C(NCCCn1ccnc1)/C(=C/c1ccco1)NC(=O)c1ccccc1	62*	-3	18	.
Clc1ccc(-n2nnc(-c3ncc[nH]3)n2)cc1Cl	21	62*	13	.
O=C(O)c1cccc(NC(=S)NC(NC(=O)c2ccco2)C(Cl)(Cl)Cl)c1 (centres undefined)	-69	.	-61*	-10
COC(=O)C1=NNC(C(=O)c2ccco2)C1c1ccc(OC)cc1 (centres undefined)	36	-1	3	52*
Cn1cnnc1SCC(=O)Nc1ccc2nc(SCc3ccccc3)sc2c1	44	69*	29	1
O=[N+]([O-])c1cccc(C2=NC(c3ccccc3)CO2)c1 (centres undefined)	-5	45*	-5	2
COc1ccccc1NC(=O)N[C@@H]1C=C[C@@H](CC(=O)N[C@@H](C)c2ccccc2)O[C@H]1CO	.	-5	.	.
COc1cccc(NC(=O)c2cc3cccc(OC)c3o/c2=N\O)c1	59*	.	19	.
COc1ccccc1/C=C/C(=O)NC(=S)Nc1ccccn1	65*	31	51	-3
SMILES	HSF1 activator	esBAF inh	HSF1 inhib	Vif imaging
CCOC(=O)C1CCN(C(=O)c2ccc3c(Cl)c4c(nc3c2)CCCC4)CC1	316*	2	261	-11
Cc1nc(Nc2ccccc2)sc1-c1ccccc1	59*	.	46	3
N#C/C(=C\c1ccccn1)c1ccccn1	-66	18	-60*	-11
O=C(CCCC(=O)N(c1ccc2c(c1)OCCO2)C(C(=O)NC1CCCCC1)c1ccc(Cl)cc1)Nc1ccccn1 (centres undefined)	-70	-3	-66*	20
O=C(Nc1ccc(C(F)(F)F)cc1)N[C@H]1CC[C@@H](CC(=O)N2CCCCC2)O[C@@H]1CO	.	0	.	.
Cc1ccc(NC(=O)c2cc(=O)c3ccccc3o2)cc1	24	56*	3	-4
Cc1noc(C)c1NC(=O)Nc1ccc2c(c1)C(=O)N([C@@H](C)CO)C[C@H](C)[C@@H](CN(C)C(=O)Nc1c(C)noc1C)O2	.	-3	.	.
O=C1CCC(=O)N1c1ccc(CSc2nc3ccccc3[nH]2)cc1	28	42*	12	-3
